Measurements published in PubChem BioAssay (NCI).
About 83,000 compounds went through this panel and 20% of them were active in at least one assay; those are over-represented in the sample as a whole.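 Testing used 96-well plates and a 48-hour single-concentration exposure. Example: -40 means 40% of the starting cells died.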 Active and inactive are the calls of the source. How the source made its calls: active means growth percent below 10; inactive means the rest.

Experiments:
Test in all cases: NCI-60 one-dose screen, 48 h (100 = growth as untreated, 0 = no growth, -100 = all killed)
[1] = tested on: HT29 colon; conditions: 10 µM unless noted
[2] = tested on: SNB-75 CNS; conditions: 10 µM unless noted
[3] = tested on: SNB-19 CNS; conditions: 10 µM unless noted
[4] = tested on: U251 CNS; conditions: 10 µM unless noted
[5] = tested on: PC-3 prostate; conditions: 10 µM unless noted
[6] = tested on: SK-MEL-5 melanoma; conditions: 10 µM unless noted
[7] = tested on: UACC-62 melanoma; conditions: 10 µM unless noted
[8] = tested on: LOX IMVI melanoma; conditions: 10 µM unless noted
[9] = tested on: SK-MEL-28 melanoma; conditions: 10 µM
[10] = tested on: SK-MEL-2 melanoma; conditions: 10 µM unless noted
[11] = tested on: EKVX NSCLC; conditions: 10 µM unless noted
[12] = tested on: SN12C renal; conditions: 10 µM unless noted
[13] = tested on: UO-31 renal; conditions: 10 µM unless noted
[14] = tested on: TK-10 renal; conditions: 10 µM unless noted
[15] = tested on: ACHN renal; conditions: 10 µM unless noted
[16] = tested on: CAKI-1 renal; conditions: 10 µM unless noted
[17] = tested on: A498 renal; conditions: 10 µM unless noted
[18] = tested on: CCRF-CEM leukemia; conditions: 10 µM unless noted
[19] = tested on: MOLT-4 leukemia; conditions: 10 µM unless noted
[20] = tested on: SR leukemia; conditions: 10 µM unless noted

Measured: growth

Cn1cc([C@@H]2Nc3ccc4[nH]ncc4c3[C@H]3[C@H]4CCC(C4)[C@H]32)c(C(F)(F)F)n1
active: [17] 8.35%
inactive: [1] 16% | [2] 13.1% | [3] 50.7% | [4] 42.5% | [5] 52.1% | [6] 30.5% | [7] 30.4% | [8] 44.2% | [9] 62% | [10] 21.1% | [11] 67.1% | [12] 50.6% | [13] 49.6% | [14] 65.6% | [15] 50.5% | [16] 35.3% | [18] 27.6% | [19] 29.4%

CCN1C(=O)N(CC)C2C1NC(=S)N2/N=C/C=C/c1ccccc1OC (configuration not stated)
active: [1] 2.77% | [6] -40.7% | [17] -4.32%
inactive: [2] 44.8% | [3] 26.5% | [4] 20.8% | [5] 25.2% | [7] 25.8% | [8] 21.1% | [9] 56.7% | [10] 32.6% | [11] 30.9% | [12] 26% | [13] 46.3% | [14] 55.2% | [15] 22.9% | [16] 28.4% | [18] 13.8% | [19] 15.7% | [20] 12%

COc1cc(/C=C/C(=O)c2c(C)nc3ccccc3c2/C=C/c2ccccc2)cc(OC)c1OC
inactive: [2] 14.2% | [5] 20.5% | [7] 10.5% | [11] 26.9% | [12] 11.1% | [13] 27.4% | [14] 10.1% | [16] 30.8% | [17] 40.6%
active: [1] -1.3% | [3] 1.12% | [4] -14.1% | [6] 8.08% | [8] -86.7% | [9] 1.27% | [10] -6.78% | [15] -27.4% | [18] 4.76% | [19] -0.744%

O=c1oc2ccc(F)cc2c(=O)n1-c1ccc(I)cc1F
active: [2] -15.3% | [4] 0.481% | [5] -2.68% | [6] -84.1% | [7] -16.4% | [10] -19.7% | [11] 9.58% | [12] -3.72% | [13] 2.62% | [14] 0.748% | [15] 1.58% | [16] -19.2% | [17] -61.4% | [19] -0.279%
inactive: [1] 46.2% | [3] 15.6% | [8] 10.7% | [9] 12.3% | [18] 12%

COc1ccc(/C=C/C(=O)c2c(C)nc3ccccc3c2/C=C/c2ccccc2)cc1O
inactive: [1] 71.6% | [2] 24.9% | [3] 67.3% | [4] 49% | [5] 58.4% | [6] 59.3% | [7] 48.6% | [8] 33% | [9] 75.2% | [10] 66.8% | [11] 90.3% | [12] 62.2% | [13] 53.3% | [14] 125% | [15] 62.2% | [16] 52.6% | [17] 106% | [18] 32.2% | [19] 29.9%

O=C(c1ccccc1)N(C(=S)NCCc1ccc(Cl)cc1)c1ccccc1
inactive: [1] 101% | [2] 118% | [3] 104% | [4] 87.6% | [5] 83.3% | [6] 98.3% | [7] 96.9% | [8] 68.2% | [9] 113% | [10] 99.9% | [11] 96.3% | [12] 110% | [13] 80% | [14] 82.5% | [15] 108% | [16] 93.2% | [17] 95.3% | [18] 61.3% | [19] 47.6%

COc1c(B(O)O)cccc1-c1nc2ccc3n[nH]c(F)c3c2c2c1CCCC2
inactive: [1] 105% | [3] 78.8% | [4] 71.4% | [5] 74% | [6] 88.7% | [7] 77.7% | [8] 54.7% | [9] 116% | [10] 110% | [11] 93% | [12] 62.6% | [13] 41.5% | [14] 35.7% | [15] 65.9% | [17] 65.7% | [18] 38.8% | [19] 37.8%
active: [2] -10.9% | [16] 0.82%

O=C(/C=C/c1ccc(Cl)cc1)c1ccc(Nc2nc(NCCO)nc(N3CCOCC3)n2)cc1
inactive: [1] 42.2% | [2] 64.6% | [3] 91.9% | [4] 46.1% | [5] 77.1% | [6] 79.4% | [7] 69% | [8] 68% | [9] 94.7% | [10] 109% | [11] 94% | [12] 88.4% | [13] 56% | [14] 111% | [15] 82.5% | [16] 77.6% | [17] 92.6% | [18] 82.8% | [19] 71.3% | [20] 19.8%

CC[C@]1(O)C[C@@H]2CN(CCc3c([nH]c4ccccc34)[C@@](C(=O)OC)(c3cc4c(cc3OC)N(C)[C@H]3[C@@](O)(C(=O)OC)[C@H](OC(=O)CCCBr)[C@]5(CC)C=CCN6CC[C@]43[C@@H]65)C2)C1
inactive: [2] 13.2% | [3] 28.8% | [4] 13.5% | [5] 20.1% | [7] 34.8% | [9] 67.3% | [10] 13.6% | [11] 31% | [12] 23.9% | [13] 37.7% | [14] 46.5% | [15] 28.2% | [19] 17.3%
active: [1] 4.86% | [6] -42.8% | [8] 8.02% | [16] 9.84% | [17] -1.7% | [18] 6.76%

COc1c(B(O)O)cccc1-c1nc2ccc3[nH]ncc3c2c2c1C1CCC2C1 (configuration not stated)
active: [2] 2.23% | [16] 1.43%
inactive: [1] 71.9% | [3] 74% | [4] 66.4% | [5] 76.9% | [6] 75.7% | [7] 70.3% | [8] 52% | [9] 104% | [10] 80.8% | [11] 101% | [12] 59.8% | [13] 29.3% | [14] 44.2% | [15] 63.2% | [17] 87.2% | [18] 20.5% | [19] 52.8%

Cc1nc2ccccc2c(/C=C/c2ccc(F)cc2)c1C(N)=O
inactive: [1] 115% | [2] 85.4% | [3] 99.2% | [4] 98.1% | [5] 89.1% | [6] 95.9% | [7] 96.1% | [8] 96.4% | [9] 117% | [10] 105% | [11] 94.8% | [12] 102% | [13] 80.9% | [14] 134% | [15] 100% | [16] 87.2% | [17] 89.2% | [18] 93.6% | [19] 111%

O=C1c2cc(Cl)ccc2Oc2cc([N+](=O)[O-])ccc2N1c1ccc(F)cc1F
inactive: [1] 79% | [2] 69.8% | [3] 91.9% | [4] 86.6% | [5] 89.4% | [6] 68.7% | [7] 81.2% | [8] 95.4% | [9] 114% | [10] 80.3% | [11] 108% | [12] 101% | [13] 71.2% | [14] 112% | [15] 90.6% | [16] 59% | [17] 91.3% | [18] 85.3% | [19] 57.4%

O=c1oc2ccc(Cl)cc2c(=O)n1-c1ccc(Cl)cc1F
inactive: [3] 18.4%
active: [1] 7.06% | [2] -25.3% | [4] -4.3% | [5] 2.03% | [6] -87% | [7] -10.7% | [8] 3.62% | [9] 0.566% | [10] -31% | [11] 9.78% | [12] 2.13% | [13] 6.59% | [14] 6.66% | [15] 4.37% | [16] -16.8% | [17] -71.7% | [18] 5.21% | [19] -25.1%

O=C(Nc1ccc(Br)cc1F)c1cc(I)ccc1O
inactive: [1] 92.4% | [3] 13.3% | [8] 13.7% | [9] 19.1% | [11] 43.8% | [14] 12.9% | [18] 11.9%
active: [2] -9.93% | [4] 3.12% | [5] 7.07% | [6] -68.4% | [7] 3.48% | [10] -26.7% | [12] 5.88% | [13] 2.04% | [15] 6.1% | [16] -16.8% | [17] -40.9% | [19] 6.68%

COc1cccc(/C=C/C(=O)c2c(C)nc3ccccc3c2/C=C/c2ccccc2)c1OC
inactive: [3] 36.3% | [4] 24% | [5] 43.3% | [6] 32.3% | [7] 28.5% | [9] 44.8% | [10] 32.3% | [11] 50.8% | [12] 31.1% | [13] 48.8% | [14] 61.6% | [15] 31.4% | [16] 39.2% | [17] 58.1% | [18] 13%
active: [1] 2.64% | [2] 9.19% | [8] -59.4% | [19] 4.78%

O=C(c1nc2ccccc2[nH]1)C1[C@@H](c2cccc(O)c2)C2CC3CCCCC3N2[C@@]12C(=O)Nc1cc(Cl)ccc12 (some centres not stated)
inactive: [1] 50.6% | [2] 27.2% | [3] 42.4% | [4] 37.7% | [5] 24% | [6] 37.2% | [7] 47.6% | [8] 22.3% | [9] 45% | [10] 60.2% | [11] 41.9% | [12] 43.6% | [13] 33.5% | [14] 72.4% | [15] 30.4% | [16] 80% | [17] 52.7% | [18] 15%
active: [19] 7.08% | [20] 3.72%
